The source of these data is PubChem BioAssay AID720704 (The Scripps Research Institute Molecular Screening Center, 2013).

Each structure is given as a SMILES string. Among all 370,000 compounds or so, about 660 (0.18%) were called active. Only a selection was taken, and actives are over-represented in it overall. Values without a mark were called inactive. Cut-off read from the data, not from the text of the source: active = inhibition above about 11%; inactive = the rest.

In the assay the target is 1-phosphatidylinositol 4,5-bisphosphate phosphodiesterase beta-3 (Homo sapiens) (UniProt Q01970). The assay is described as follows: human PLC-beta3 inhibitors, primary screen, biochemical, fluorescence (AID 720704).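 Note: 0% = median of compound wells on plate and 100% = full blocker control.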 As to conditions: Purified PLC-beta3, fluorogenic substrate, at 12.2 µM, active compounds read high.
1-phosphatidylinositol 4,5-bisphosphate phosphodiesterase beta-3 (Homo sapiens), sequence (Q01970 whole entry, looked up): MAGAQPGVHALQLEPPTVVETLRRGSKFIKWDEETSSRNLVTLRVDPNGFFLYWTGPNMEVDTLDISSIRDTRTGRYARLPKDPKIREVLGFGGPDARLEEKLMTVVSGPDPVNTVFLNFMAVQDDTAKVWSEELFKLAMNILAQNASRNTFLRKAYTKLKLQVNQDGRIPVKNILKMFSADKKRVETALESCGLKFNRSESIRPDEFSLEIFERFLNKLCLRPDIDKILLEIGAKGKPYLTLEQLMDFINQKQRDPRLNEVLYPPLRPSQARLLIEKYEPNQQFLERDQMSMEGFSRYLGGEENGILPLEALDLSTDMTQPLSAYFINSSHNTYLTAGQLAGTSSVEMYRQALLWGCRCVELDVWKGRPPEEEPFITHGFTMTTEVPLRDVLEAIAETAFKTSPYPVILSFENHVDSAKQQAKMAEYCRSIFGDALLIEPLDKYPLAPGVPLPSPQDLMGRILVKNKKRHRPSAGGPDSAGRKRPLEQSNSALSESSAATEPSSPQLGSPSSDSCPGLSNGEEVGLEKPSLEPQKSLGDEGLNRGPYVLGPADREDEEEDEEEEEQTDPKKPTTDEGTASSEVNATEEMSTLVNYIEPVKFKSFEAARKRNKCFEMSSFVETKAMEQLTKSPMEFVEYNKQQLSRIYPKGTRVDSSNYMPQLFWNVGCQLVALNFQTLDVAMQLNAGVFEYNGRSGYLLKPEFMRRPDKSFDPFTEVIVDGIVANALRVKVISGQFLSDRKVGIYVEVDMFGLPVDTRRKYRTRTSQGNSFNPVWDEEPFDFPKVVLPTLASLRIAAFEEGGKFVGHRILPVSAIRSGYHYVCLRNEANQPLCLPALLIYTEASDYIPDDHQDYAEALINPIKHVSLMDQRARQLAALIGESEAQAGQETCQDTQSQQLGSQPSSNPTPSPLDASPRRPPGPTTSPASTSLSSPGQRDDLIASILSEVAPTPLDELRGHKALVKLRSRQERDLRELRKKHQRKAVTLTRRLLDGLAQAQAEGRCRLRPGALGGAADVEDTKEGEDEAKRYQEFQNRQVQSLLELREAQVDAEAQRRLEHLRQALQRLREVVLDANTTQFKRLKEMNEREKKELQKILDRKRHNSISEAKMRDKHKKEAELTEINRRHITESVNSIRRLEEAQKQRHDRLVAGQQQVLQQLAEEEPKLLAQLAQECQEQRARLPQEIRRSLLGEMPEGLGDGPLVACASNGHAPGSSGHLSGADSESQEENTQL
For `CN(C)CCCN=Cc1c(O)n(Cc2ccco2)c(=O)[nH]c1=O`, the inhibition (usually the change of the read-out against control, counted positive when it falls) is -6.13%.
Take `CCC(=NCc1ccco1)c1c(O)n(Cc2ccccc2)c(=O)[nH]c1=O`: the inhibition was 11.8% (active).
Turning to `CCCCn1c(O)c(C(CC)=NCc2ccco2)c(=O)[nH]c1=O`, the inhibition is 7%.
For `COC(=O)[C@@H]1C(OC(=O)c2ccccc2)CC2CCC1N2C` (stereo not given in full), the inhibition was -5.47%.
In the case of `CCN1c2nc3c(C)cccn3c(=O)c2CC2(C(=O)N(C)C(=O)N(C)C2=O)C1C` (stereo not given) it was -9.87%; in that of `c1ccc(CC2CCCCN2)cc1` (stereo not given), -1.27%; in that of `CC(C)(C)[C@]1(O)C[C@@H]2OC(=O)C[C@@]23C(=O)O[C@@H]2OC(=O)[C@H](O)[C@]213`, 11.8% (active).
As for `CN(C)/C=C(\C=[N+](C)C)c1[nH]ncc1[N+](=O)[O-]`, the inhibition was 3.86%.
In the case of `Cc1cc(C)cc(NC(=S)NC2CC3CCCC(C2)N3Cc2cccs2)c1` (stereo not given) it was 5.75%; in that of `O=C(COC(=O)Cc1ccccc1)Nc1ccc(F)cc1`, 3.13%.
